Bioassay records deposited in PubChem by National Center for Advancing Translational Sciences (NCATS).
Hits are enriched below; roughly 8% of the tested compounds scored in any of these assays.
HT1080 IDH1KD tx = HT-1080 IDH1 knockdown cell toxicity (counter line); HT-1080 IDH1 knockdown viability, ATP luminescence, 48 h; Potency, µM (series often up to 46.1 µM), for inactives: at the highest dose activity, negative = toxicity, usual class: cytotoxic; 360,000 tested, 2% active;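 note: 0% = DMSO wells and -100% = cell-free medium wells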
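% activity derives from luminescence (CellTiter-Glo), normalised to DMSO and no-cell wells. HT-1080-IDH1KD cells, 750/well, had 48 h compound exposure at 37 °C.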
MCF10A rerep = induces DNA re-replication in MCF 10a normal breast cells; 350,000 tested, 2.9% active; MCF 10A DNA re-replication, Hoechst nuclear intensity, 48 h; Potency, µM (highest dose often 46.1 µM), for inactives: top-dose activity, positive = re-replication, hits mostly activators; note: % of control where 0% means no effect; nearly all actives have a fitted effect of over 50% in size
KB-V1 cytotox = KB-V1 MDR subline cytotoxicity | KB-V1 MDR cells viability, CellTiter-Glo, 72 h | Potency, µM (highest dose often 46.1 µM), most hits filed as cytotoxic | 400,000 tested, 3.4% active | AID 1347076; note: % is set by controls: 0 for no effect and ±100 for the full control effect; nearly all actives have a fitted effect of over 60% in size
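Drug-selected KB-V1 cells, grown in DMEM lacking phenol red with 10% FBS, receive compound titrations; after three days at 37 degrees C, surviving cell ATP is quantified by CellTiter-Glo luminescence and responses normalized and curve-fitted.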
KB-3-1 tox = kills parental KB-3-1 adenocarcinoma cells; KB-3-1 viability, CellTiter-Glo ATP luminescence, 72 h; Potency, µM (top dose mostly 46.1 µM), most hits filed as cytotoxic; 400,000 tested, 1.4% active; note: % is set by controls: 0 for no effect and ±100 for the full control effect; nearly all actives have a fitted effect of over 60% in size
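Here the drug-naive KB-3-1 line serves as comparator for MDR sub-line selectivity; cells received compound titrations, 72 h at 37 °C, then CellTiter-Glo readout.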
SW480 rereplic = inducers of DNA re-replication in SW480 colon cancer cells. SW480 DNA re-replication, Hoechst DNA content imaging, 48 h. Potency, µM (titrated, usually from 46.1 µM), for inactives: top-dose re-replication activation, actives largely listed as activators. 340,000 tested, 1.8% active; note: % of control where 0% means no effect; nearly all actives have a fitted effect of over 55% in size
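Image-based DNA-content assay: after two days of treatment, nuclei were labelled with the DNA dye Hoechst and imaged, and hits were compounds raising the count of nuclei showing high fluorescence intensity.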
HT1080NT lethal = kills 2HG-producing HT-1080-NT fibrosarcoma cells. 360,000 tested, 1.6% active. Potency, µM (top dose mostly 46.1 µM), for inactives: top-dose activity, negative = less viability, most hits filed as cytotoxic. HT-1080-NT fibrosarcoma viability, CellTiter-Glo ATP luminescence, 48 h;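 note: NT is the 2HG producing partner of a matched IDH1 knockdown line; 0% = DMSO-treated cells and -100% = media-only wells without cells; nearly all actives have a fitted effect of over 55% in size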
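Viability by CellTiter-Glo luminescence after 48 h compound exposure at 37C of HT-1080-NT cells (750/well, RPMI, 5% FBS). % activity scaled between DMSO wells and medium-only wells, then curve-fitted and categorized by curve class.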
* = called active by the depositor; i = inactive; ? = inconclusive; · = not tested or not shown; [ ] = another dose, or the depositor's remark. Calls come from the whole dose curve; as a rule, active = well fitted curve in the direction sought with a large enough effect; inconclusive = small, poorly fitted or top-dose-only effect, or another doubt; inactive = no such curve, though single readings can be large; an effect the other way counts as inactive or inconclusive. Potency is the fitted concentration of half-maximal effect.

SMILES	HT1080 IDH1KD tx	MCF10A rerep	KB-V1 cytotox	KB-3-1 tox	SW480 rereplic	HT1080NT lethal
COc1ccc(-c2cc3nc(-c4ccccc4)cc(N4CCC(O)CC4)n3n2)cc1	?	18%	?	i	-8%	18µM*
COc1cc2nc(N(CCCN(C)C)C(=O)c3ccc(S(=O)(=O)N4CCc5ccccc5C4)cc3)sc2cc1OC	-2%	9%	i	i	?	-1%
Cc1cccc(NC(=O)[C@@H](CC(C)C)NC(=O)[C@@H]2Cc3ccccc3CN2)c1	-8%	-3%	i	i	6%	11%
CCOC(=O)N1CC=C2C(C#N)=C(N)C(C#N)(C#N)[C@H](c3ccc(OCC)c(OCC)c3)[C@H]2C1	?	0%	8.2µM*	i	4%	-4%
O=C(NCc1ccc(F)cc1)c1ccc(S(=O)(=O)Nc2cccc(C(F)(F)F)c2)cc1	-9%	?	15µM*	?	1%	-15%
O=C(NCc1cccnc1)Nc1ccc(Br)cc1	18%	-1%	i	i	0%	13%
Cc1cc2c(n1-c1ccc(C(=O)NCC(C)c3ccccc3)cc1)CCCC2 (stereo not given)	·	·	?	i	·	·
COCCNc1nc(SCC(=O)N2CCN(c3ccccc3)CC2)nc2ccccc12	-18%	-4%	9.2µM*	i	-1%	1%
Cc1cc(N2C(=O)C(O)=C(C(=O)c3ccco3)C2c2ccc(Cl)cc2)no1 (stereo not given)	-1%	0%	i	i	-2%	0%
COc1ccc2cc(CN(CC3COCCO3)S(=O)(=O)c3ccccc3)c(=O)[nH]c2c1 (stereo not given)	7%	-1%	i	i	-5%	-4%
COc1ccc(S(=O)(=O)N(C(C)=O)c2ccc(OC(C)=O)c3ccccc23)cc1[N+](=O)[O-]	?	?	?	?	?	21µM*
COC(=O)c1c(C)nc(C)c(C(=O)OC)c1-c1ccc(OC)c(OC)c1	-4%	13%	i	i	6%	-2%
CC(=O)N1CCc2cc(S(=O)(=O)NC(Cc3ccccc3)C(=O)NCc3ccccc3Cl)ccc21 (stereo not given)	·	·	i	i	·	·
C#CCOc1c(Cl)cc(C2C3=C(CCCC3=O)N(CC(=O)O)C3=C2C(=O)CCC3)cc1OC	2%	21µM*	i	i	-101%[1.84 µM]	4%
O=c1cc(/C=C/c2cccs2)[nH]c2ccccc12	7.1µM*	?	?	?	?	-23%[9.24 µM]
C/C(=N\NC(=O)C(C)Oc1ccc([N+](=O)[O-])cc1)c1ccccn1 (stereo not given)	2.2µM*	15µM*	5.2µM*	8.2µM*	6.5µM*	2.2µM*
CN(CC(=O)Nc1ccc(F)cc1)C(=O)COc1ccccc1Cc1ccccc1	-24%	?	18µM*	?	-1%	-8%
O=C(O)Cc1sc(Nc2ccccc2Cl)nc1-c1ccccc1	·	·	?	i	·	·
COc1ccc(Cn2c(O)c(C=Nc3ccc(O)cc3)c3ccccc3c2=O)cc1	?	6.5µM*	21µM*	?	?	-21%
Cc1ccc(C(C(=O)NC2CCCCC2)N(Cc2ccco2)C(=O)Cc2c[nH]c3ccccc23)o1 (stereo not given)	-19%	?	10µM*	i	12%	-16%
CCN(CC)C(=O)CSc1nc2ccccc2c(=O)n1CC1CCCCC1	?	?	i	?	0%[9.22 µM]	?
COc1ccc(OC)c(CCNC(=O)c2cc3c(=O)oc4ccc(C)cc4c3s2)c1	·	·	i	i	·	·
O=C(c1cc2ccccc2o1)N(Cc1ccco1)Cc1cccs1	0%	?	i	i	9%	-1%
Cc1ccc(NC(=S)NNC(=O)c2ccc(N3CCOCC3)c([N+](=O)[O-])c2)cc1Cl	16%	?	16µM*	?	?	4%
COc1ccc(OC(C)C(=O)N(C)Cc2nc(-c3ccc(OC)cc3)no2)cc1 (stereo not given)	0%	9%	18µM*	?	-18%	?
SMILES	HT1080 IDH1KD tx	MCF10A rerep	KB-V1 cytotox	KB-3-1 tox	SW480 rereplic	HT1080NT lethal
CCOC(=O)c1[nH]c2ccc(Br)cc2c1NC(=O)CCN1CCCC(C)(C)C1	-17%	?	3.3µM*	i	?	-12%
O=C(CCc1ccccc1)N1CCCN(C(=O)CCc2ccccc2)CC1	9%	-13%	21µM*	i	60%	13%
Cn1cc(S(=O)(=O)N2CCOCC2)cc1C(=O)Nc1cccc(C#N)c1	·	·	i	i	·	·
O=C(NC12CC3CC(CC(C3)C1)C2)c1ccccc1O	?	8.2µM*	i	i	2%	-23%
CCCCc1ncc(/C=C(\Cc2cccs2)C(=O)O)n1Cc1ccc(C(=O)O)cc1	·	-1%	·	·	-1%	·
O=C(CCC(F)(F)F)N1CCCC(CO)(CCc2ccccc2)C1 (stereo not given)	2%	0.65µM*	i	i	?	0%
CC1(C(=O)NCC(F)(F)F)CCN1C(=O)C1(c2ccccc2)CC1 (stereo not given)	1%	·	i	i	·	?
CCCCn1c(=NC(=O)c2ccco2)c(C(=O)OCC)cc2c(=O)n3cccc(C)c3nc21	0%	6.5µM*	i	i	18µM*	-2%
CCN(CC)C(=O)CSCC(=O)Nc1ccccc1	0%[9.24 µM]	8.2µM*	i	i	-4%	4%
CC(=O)c1cccc(Nc2ccc(-c3ccccc3F)nn2)c1	-4%	0%	i	i	-3%	0%
COc1cccc2sc(N(CCCN(C)C)C(=O)c3ccc(S(=O)(=O)N4CCc5ccccc5C4)cc3)nc12	?	?	i	i	?	?
Cc1cc2nc(CO)[nH]c2cc1C	0%	4%	i	i	-10%	-1%
CCN(C[C@H]1N[C@@](Cc2ccccc2)(C(=O)OC)[C@H]2C(=O)N(C)C(=O)[C@@H]12)C(=O)c1ccc(F)cc1	19%	0.82µM*	i	i	-2%[9.22 µM]	21%
O=C(Nc1cccc(-c2csc(Nc3ccc(Cl)cc3)n2)c1)c1ccccc1	?	16%	i	i	-7%	?
Cc1ccc(-c2noc(CCC(=O)NCCN3CCN(Cc4ccccc4)CC3)n2)cc1	-9%	6%	16µM*	?	-2%	-10%
CCc1ccc(N=C2NC(=O)/C(=C/c3cc(OC)c(OC)c(OC)c3)S2)cc1	?	12µM*	?	?	?	-27%
O=C(CSc1nnnn1-c1ccc(Cl)cc1)Nc1cccnc1Cl	21%	4%	16µM*	i	-4%	4%
